# Assay results: PubChem BioAssay (Tox21)
# Unmarked numbers belong to inactive results. Calls of active or inactive are those of the source. Calls come from the whole dose curve; as a rule, active = well fitted curve in the direction sought with a large enough effect in the repeat runs; inconclusive = weak or mixed curves; inactive = flat fitted curve, though single readings scatter.
# Experiment: qHTS assay to test for compound auto fluorescence at 460 nm (blue) in HEK293 cell free culture (AID 720681)
# Settings: cell-free medium, autofluorescence 405/460 nm (blue); series mostly up to 91.3 µM; fluorescence, % of fluorescent control: at the top concentration
# Excerpt: U.S. Tox21 Program National Center for Advancing Translational Sciences [NCATS] NIH Chemical Genomics Center [NCGC] U.S. Environmental Protection Agency [EPA] National Institutes of Environmental Health Sciences [NIEHS] National Toxicology Program [NTP] U.S. Food and Drug Administration [FDA] Tox21 Assay Overview: Compound auto fluorescence often interferes with screening of the compound library against various biological targets and signaling pathways. Some of these compounds may have fluorophoric properties. Such properties may interfere with the assay outputs resulting in false positives and/or negatives. To decrease such complications and ensure the compound activities are relevant in terms of biological response, the Tox21 10K compound library was screened for auto fluorescence. From the fluorophores used as reporter signals in our screening assays, the auto fluorescence equivalencies of compounds against three fluorophores have been evaluated: Triamterene, Fluorescein and Rose Bengal sodium for blue, green and red fluorescence, respectively. The fluorescence intensities were measured using Excitation/Emission wavelengths at 405/460nm, 485/535nm and 540/590nm for blue, green and red labels, respectively. This assay includes the blue fluorescence data.
# Tox21 Assay Protocol Summary: 5 uL of culture medium (DMEM containing 10% FBS) per well was dispensed into black wall/clear bottom 1536-well plates using a Multidrop Combi Dispenser (ThermoFisher Scientific, Waltham, MA). After 23 nL compound or DMSO vehicle was transferred into assay plate by a pintool work station (Kalypsys, San Diego, CA), fluorescence intensities in the assay plates were measured by an Envision (PerkinElmer, Shelton, CT) plate reader using three labels for measuring blue, green and red fluorescence at […] 460, 535 and 590nm respectively.
# % is set by controls: 0 for no effect and ±100 for the full control effect.
Compound,"fluorescence, % of fluorescent control",outcome
c1ccc(-c2nn[nH]n2)cc1,-0.14%,–
CCOC(CN1CCN(CC(C)C(=O)c2ccccc2)CC1)c1ccccc1 (stereo not given),-0.0124% [at 46 µM],–
c1ccc(B(c2ccccc2)c2ccccc2)cc1,-0.0487%,–
CCCCCCCCCCCCCCCCCC#N,-0.246% [at 95.7 µM],–
CC(=O)CC(=O)Nc1ccc(C)cc1C,-0.126%,–
O=C1c2ccccc2C(=O)c2cc(Cl)ccc21,-0.0102% [at 3.72 µM],–
c1ccc2c(CC3=NCCN3)cccc2c1,–,inactive
CC(=O)O[C@@H]1CC2CCC1(C)C2(C)C (stereo not given in full),–,inactive
COC(=O)c1cc(Cl)cc(Cl)c1,0.0055%,–
COc1c2occc2c(OC)c2c(=O)cc(C)oc12,-0.0224% [at 18.6 µM],–
O=C1CCCCO1,-0.0666%,–
CCCc1ccc(O)cc1,-0.0069%,–
CCOC(=O)CC1(C)OCC(C)O1 (stereo not given),0.0064%,–
CCc1occc(=O)c1O,0.0086%,–
COC(C)(OC)OC,-0.0633%,–
NCC1(Cc2noc(=O)[nH]2)CCCCC1,-0.0042%,–
Cc1cc(C)c(C(=O)O)c(C)c1,-0.0087%,–
CSc1cnccn1,-0.203%,–
N[C@@H](Cc1ccc(O)cc1)C(=O)O,-0.0995% [at 46 µM],–
C=CCSSCCC,0.149%,–

Compound,"fluorescence, % of fluorescent control",outcome
Cc1c(Cl)cccc1Cl,0.111%,–
C=CCOC(=O)CCCCCC,-0.301%,–
CC(=O)c1cc(C)oc1C,0.0119% [at 95.7 µM],–
C=C(C)[C@@H]1CC=C(C)CC1,-0.0631%,–
O/N=C/C=N/O,0.0529%,–
C/C(CC(C)C)=N\O,0.493%,–
CC(N)CCCC(C)(C)O (stereo not given),-0.0196% [at 46 µM],–
CCCCCCCCCCCCCCCCCCOCCO,-0.0158% [at 18.6 µM],–
CNCCS(=O)(=O)O,0.0608%,–
O=C(CCCCC(=O)Nc1c(I)cc(I)c(C(=O)O)c1I)Nc1c(I)cc(I)c(C(=O)O)c1I,0.0691% [at 46 µM],–
C=C(C)c1cccc(C(C)(C)N=C=O)c1,-0.0121%,–
Cc1ccc(N)cc1S(=O)(=O)O,2.59%,–
CC(=O)CCC1=C(C)CCCC1(C)C,0.0247%,–
CCCCCCCCCCCCCCC(=O)NC(CO)CCCCCCCCCCCCCC (stereo not given),0.0521%,–
Cc1c(N)cccc1Cl,-0.109%,–
NCCOCCN,-0.0081%,–
CC1=C(C(=O)O)N2C(=O)[C@@H](NC(=O)[C@H](N)C3=CCC=CC3)[C@H]2SC1,-0.0088% [at 46 µM],–
COc1nc(N)nc2nc[nH]c12,0.0136%,–
CCC(C)OC(C)CC (stereo not given),0.0799% [at 95.7 µM],–
CC1CC(=O)CC(C)(C)C1 (stereo not given),0.0045%,–
